Compounds with a hit are over-represented: about 19% of the library has one in this group of screens.
TDP1 cell noCPT: qHTS for Inhibitors of human tyrosyl-DNA phosphodiesterase 1 (TDP1): qHTS in cells in absence of CPT; DT40 Tdp1-/- hTDP1 cells, no CPT, ATP luminescence, 48 h; Potency, µM (series often up to 46.2 µM), actives largely listed as inhibitors; actives 15% (n = 420,000); further: nearly all actives have a fitted effect of over 55% in size
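Readout: luminescence from CellTiter-Glo after 30 min in the dark at RT. Cells: DT40 Tdp1-/- with stable hTDP1, 400/well. Exposure: compounds alone, ≥48 hr, 37 °C.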
DT40 TDP1 CPT: growth inhibition of DT40 Tdp1-/-;hTDP1 cells with camptothecin (screen for TDP1 inhibitors). AID 686979. chicken DT40 Tdp1-/-;hTDP1 cells + 20 nM CPT, ATP luminescence, 48 h. actives 12% (n = 420,000). Potency, µM (series often up to 46.2 µM), usual class: inhibitors; further: nearly all actives have a fitted effect of over 55% in size
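Chicken DT40 Tdp1-/- cells complemented with human TDP1, 400 cells/well, exposed to compounds plus 20 nM camptothecin for at least 48 h at 37 C; viability read as ATP content by CellTiter-Glo luminescence.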
IL1B secr inh: inhibitors of inflammasome signaling (IL-1 beta secretion); actives 4.7% (n = 360,000); THP-1 LPS/ATP IL-1B secretion, AlphaLISA, 16 h; hits give low values; activity change, % at 57.5 µM; in the data active means activity change below about -50%; inconclusive means mostly about -30% to -49%
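Secreted IL-1B measured by AlphaLISA bead assay after 16 h compound exposure of THP-1 cells; compounds (final up to 57.5 uM) added 1 h before LPS (250 ng/mL) and ATP (1.25 mM) stimulation; lower signal means less secretion.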
TGFb inhibitor: TGF-b pathway inhibition; HepG2 CAGA-GFP TGF-b/SMAD3 reporter, GFP fluorescence, 18 h; TGF-beta stimulated, 500 pg/mL final; Potency, µM (series often up to 46.1 µM), most hits filed as inhibitors; actives 1.2% (n = 410,000); AID 588855; further: nearly all actives have a fitted effect of over 65% in size
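First, reporter cells (HEPG2 CAGA-GFP) rested 2 h at 37 degrees C. Next, compounds were pinned in and TGF-beta added to 500 pg/mL final. After 18 h, GFP was imaged per cell and summed per well.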
ASM inhibitor: inhibitors of human secretory acid sphingomyelinase; placental ASM, HMU-PC fluorogenic substrate, 60 min; P17405; Potency, µM (doses to about 57.5 µM), hits mostly inhibitors; AID 504937; actives 0.006% (n = 340,000)
Target sequence (P17405 47-631 limits assumed): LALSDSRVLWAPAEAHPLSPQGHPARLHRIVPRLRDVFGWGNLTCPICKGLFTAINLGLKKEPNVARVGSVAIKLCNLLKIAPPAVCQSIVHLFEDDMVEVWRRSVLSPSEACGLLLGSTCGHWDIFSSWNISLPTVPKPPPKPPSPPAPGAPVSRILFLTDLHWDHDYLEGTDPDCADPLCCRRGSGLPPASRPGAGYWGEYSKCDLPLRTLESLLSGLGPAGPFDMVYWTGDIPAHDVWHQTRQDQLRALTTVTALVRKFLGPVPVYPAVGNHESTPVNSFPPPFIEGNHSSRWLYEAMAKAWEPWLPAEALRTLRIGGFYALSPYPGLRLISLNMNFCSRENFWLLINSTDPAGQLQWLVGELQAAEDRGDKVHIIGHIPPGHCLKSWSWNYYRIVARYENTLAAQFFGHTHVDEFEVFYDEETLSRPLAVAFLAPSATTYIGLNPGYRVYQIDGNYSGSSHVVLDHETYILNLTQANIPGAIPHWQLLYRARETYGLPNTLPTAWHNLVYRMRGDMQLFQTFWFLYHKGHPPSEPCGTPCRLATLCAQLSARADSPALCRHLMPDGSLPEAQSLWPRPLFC
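qHTS format. ASM enzyme prepared from human placenta hydrolyses the fluorogenic substrate HMU-PC0 (9 uM final) over 60 min at 37 °C after a 10 min compound preincubation.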
HepG2 viability: kills HepG2 cells in TGF-b inhibitor counter-screen. Potency, µM (titrated, usually from 46.1 µM), actives largely listed as cytotoxic. HepG2 CAGA-GFP viability, ATP luminescence, 18 h. actives 0.76% (n = 410,000)
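CellTiter-Glo luminescence gave cytotoxicity after 18 hours at 37 degrees C. The cells were HepG2 CAGA-GFP in 1% FBS DMEM, stimulated with 500 pg/mL TGF-beta after compound addition. %Activity was normalised to no-cell wells (complete cell-killing) and DMSO (no toxicity), and curves were fitted and classified.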
Of the large screens only hits and unclear results are named; the others gave an inactive call. Unless noted, the call rests on the fitted dose curve; in most records, active means well fitted curve in the direction sought with a large enough effect; inconclusive means small, poorly fitted or top-dose-only effect, or another doubt; inactive means no such curve, though single readings can be large; an effect the other way counts as inactive or inconclusive.

COc1cc2c(cc1O)CCN[C@]21CS[C@@H]2c3c(OC(C)=O)c(C)c4c(c3[C@H](COC1=O)N1[C@@H]2[C@H]2c3c(cc(C)c(OC)c3O)C[C@@H]([C@@H]1O)N2C)OCO4	TDP1 cell noCPT 0.0043µM, DT40 TDP1 CPT 0.0043µM (no result: IL1B secr inh, TGFb inhibitor, ASM inhibitor, HepG2 viability)
CC1CCN(S(=O)(=O)N2CCC(C(=O)NCc3ccccc3Cl)CC2)CC1	TDP1 cell noCPT 13µM, DT40 TDP1 CPT inconclusive (no result: IL1B secr inh, ASM inhibitor)
Nc1c(C(=O)NCC2CCCO2)c2nc3ccccc3nc2n1-c1ccccc1 (stereo unspecified)	TDP1 cell noCPT 16µM, DT40 TDP1 CPT 16µM, TGFb inhibitor inconclusive
COc1ccc(CN(CC(=O)NCC2CCCO2)C(=O)CNS(=O)(=O)c2ccccc2)cc1 (stereo unspecified)	none
CC(C)(C)c1ccc(C(=O)NCC(=O)N2CCCCCC2)cc1	TDP1 cell noCPT inconclusive, DT40 TDP1 CPT inconclusive
COC(=O)C1=CN(c2ccc(N3CCOCC3)cc2)C(N)=C(C#N)C1c1cccc(OC)c1OC (stereo unspecified)	TDP1 cell noCPT inconclusive (no result: TGFb inhibitor, ASM inhibitor, HepG2 viability)
CC1CCC(NC(=O)C2CC(=O)N(c3ccc(Cl)cc3)C2)CC1 (stereo unspecified)	none
COc1ccc(S(=O)(=O)N2CCCN(S(=O)(=O)c3ccc(OC)cc3C)CC2)c(C)c1	TDP1 cell noCPT inconclusive, DT40 TDP1 CPT 23.1µM, TGFb inhibitor inconclusive
COc1ccc(C(O)c2nc(-c3cccc(C(F)(F)F)c3)cs2)cc1 (stereo unspecified)	TDP1 cell noCPT inconclusive, DT40 TDP1 CPT 21µM, TGFb inhibitor inconclusive (no result: ASM inhibitor)
Cc1ccc(C(=O)N2C3C=CC(C3)C2(C(F)(F)F)C(F)(F)F)cc1 (stereo unspecified)	TGFb inhibitor inconclusive
Cc1nnc2ccc(N3CCCCC3)nn12	none
COc1ccc(Cl)cc1C1CC(=O)Nc2cc3c(cc21)OCCO3 (stereo unspecified)	TDP1 cell noCPT 0.37µM, DT40 TDP1 CPT 0.65µM, TGFb inhibitor inconclusive (no result: IL1B secr inh, ASM inhibitor)
COc1ccc(-c2nc3n(n2)C(c2ccc(OC)cc2)C(C(=O)Nc2cccnc2)=C(C)N3)cc1 (stereo unspecified)	none (no result: IL1B secr inh, ASM inhibitor)
CC(=O)Nc1ccc(S(=O)(=O)NC(CC(=O)N(C)Cc2ccccc2)C(C)C)cc1 (stereo unspecified)	TDP1 cell noCPT 23.1µM, DT40 TDP1 CPT 11.6µM
CCn1cc(C(=O)O)c(=O)c2cnc(N3CCN(C(=S)Nc4ccccc4Cl)CC3)nc21	TDP1 cell noCPT inconclusive
CCOC(=O)c1ccc(NCCOC)c([N+](=O)[O-])c1	none
CC(=O)c1ccc(-c2cccc([C@H]3[C@@H]4C=CC[C@@H](C)[C@@H]4C(=O)N3Cc3ccccc3)c2)cc1	TDP1 cell noCPT 13µM, DT40 TDP1 CPT 10.3µM, TGFb inhibitor inconclusive
Nc1nc2ccccc2cc1C(=O)NCc1ccc(Cl)cc1Cl	TDP1 cell noCPT 5.8µM, DT40 TDP1 CPT 16µM (no result: TGFb inhibitor, ASM inhibitor, HepG2 viability)
C/C(=N\NC(=O)COc1ccccc1-c1ccccc1)c1ccc(O)cc1O	TDP1 cell noCPT inconclusive, DT40 TDP1 CPT 21µM, TGFb inhibitor inconclusive
CCOc1ccc(CCNC(=O)CCc2cn(Cc3ccccc3F)c3ccccc23)cc1OCC	TDP1 cell noCPT inconclusive, DT40 TDP1 CPT inconclusive (no result: IL1B secr inh, ASM inhibitor)
CCOC(=O)c1cc(-c2ccccc2)sc1NC(=O)C(C)OC(=O)c1ccncc1 (stereo unspecified)	TDP1 cell noCPT 18µM, DT40 TDP1 CPT 23µM (no result: ASM inhibitor)
COc1ccc(C(C)(C)C)cc1NC(=O)c1ccc2ncsc2c1	TDP1 cell noCPT inconclusive, DT40 TDP1 CPT inconclusive, IL1B secr inh -51.3
O=C(CN1C(=O)/C(=C/c2cccc(Cl)c2)SC1=S)NC1C=CS(=O)(=O)C1 (stereo unspecified)	TDP1 cell noCPT 16µM, DT40 TDP1 CPT inconclusive, IL1B secr inh -63, TGFb inhibitor inconclusive
CC(CN1CCN(C)CC1)OC(=O)c1ccc(F)cc1 (stereo unspecified)	none
CN(C(=O)c1ccc2c(c1)OCO2)C1CCS(=O)(=O)C1 (stereo unspecified)	none
N#C/C(=C\c1coc2ccc(O)cc2c1=O)C(=O)Nc1nc2ccccc2s1	TDP1 cell noCPT inconclusive, DT40 TDP1 CPT 9.2µM, TGFb inhibitor inconclusive, HepG2 viability 11µM
